About 40 (0.01%) of roughly 330,000 compounds were called active. The sample as a whole holds a higher share of actives than the screen did. Values without a mark were called inactive. Calls come from the whole dose curve; as a rule, active = well fitted inhibition curve with a large enough effect; inconclusive = small, poorly fitted or top-dose-only effect, or effect the other way; inactive = flat fitted curve, though single readings scatter.
Target: Ubiquitin carboxyl-terminal hydrolase 2 (Homo sapiens) (UniProt O75604)
Sequence (O75604 whole entry, looked up): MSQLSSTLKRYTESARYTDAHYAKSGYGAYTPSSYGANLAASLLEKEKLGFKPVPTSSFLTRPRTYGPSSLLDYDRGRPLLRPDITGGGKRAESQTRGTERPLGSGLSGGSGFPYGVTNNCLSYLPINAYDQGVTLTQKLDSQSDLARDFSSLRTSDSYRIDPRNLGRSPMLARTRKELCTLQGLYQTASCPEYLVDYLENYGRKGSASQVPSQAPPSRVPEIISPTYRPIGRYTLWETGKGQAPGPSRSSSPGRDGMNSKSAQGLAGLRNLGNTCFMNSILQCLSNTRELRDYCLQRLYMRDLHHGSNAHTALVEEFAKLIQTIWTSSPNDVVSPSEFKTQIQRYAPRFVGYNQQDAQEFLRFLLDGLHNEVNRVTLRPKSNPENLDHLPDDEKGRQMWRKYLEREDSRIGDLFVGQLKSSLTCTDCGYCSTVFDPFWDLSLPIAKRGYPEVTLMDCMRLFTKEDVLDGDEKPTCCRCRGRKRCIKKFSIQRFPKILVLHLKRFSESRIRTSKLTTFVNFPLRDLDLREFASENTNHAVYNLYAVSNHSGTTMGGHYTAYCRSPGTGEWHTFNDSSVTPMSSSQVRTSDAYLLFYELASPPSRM
Experiment: qHTS Assay for Inhibitors of Ubiquitin-specific Protease USP2a Using CHOP2 as the Reporter;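 for activity change, negative = inhibition: plate controls were DMSO wells for no effect and full inhibition by NEM control for full effect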
Conditions: USP2 core, Ub-CHOP2 coupled fluorogenic reporter, 485/531; series mostly up to 38.3 µM; activity change, negative = inhibition: at the top concentration
Source text: NIH Molecular Libraries Screening Centers Network [MLSCN] NIH Chemical Genomics Center [NCGC] MLSCN Grant: XO1-MH079852-01 PI Name: Nicholson, Ben. Progenra Inc, Malvern, PA NCGC Assay Overview: Homeostasis of cellular proteins is maintained through a combination of synthesis and degradation. The pathway that accounts for the majority of protein degradation is the ubiquitin-proteasomal pathway. Ubiquitin (Ub) is highly conserved in all cells and the generation of a multi-Ub chain typically targets proteins for degradation by the proteasome. However, ubiquitination is highly reversible and dynamic. Deubiquitination, the reverse process, is catalyzed through the action of enzymes referred to as isopeptidases or deubiquitinating enzymes (DUBs). This group of enzymes is collectively responsible for maintaining adequate pools of free ubiquitin and regulating the ubiquitination status of cellular proteins. The class of DUBs referred to as the ubiquitin-specific proteases (USP) family functions endoproteolytically to cleave Ub chains from a wide range of protein substrates. USP2a deubiquitinates fatty acid synthase (FASN) which has recently been identified as an emerging oncology target. To identify inhibitors of USP2a a cell-free assay was employed. […] The reporter enzyme chosen is an enterokinase called CHOP2, which is activated when the Ub is cleaved by USP2. The free and now activated reporter can subsequently act on its reporter substrate. Thus, this coupled assay gives a fluorescent read-out at excitation/emission wavelengths of 485/531. The assay was developed by Progenra, Inc. and has been licensed for sale by LifeSensors, Inc. as Ub-CHOP2-Reporter-Kit (#PR1101).
NCGC Assay Protocol Summary: The assay buffer, prepared fresh at the day of the assay, contains 20mM Tris-HCl pH 8.0, 2mM CaCl2, 2mM beta-Mercaptoethanol, 0.05% CHAPS. 3ul of 20nM (10nM final) USP2 core, which is stored on ice, is dispensed into a medium-binding black solid Kalypsys 1,536 well plate using the Kalypsys dispenser. The assay plate is then pinned with 23nL compound with the Kalypsys pintool in columns 5-48. The controls are pinned as follows: column 1 two-fold dilutions of 2M NEM in duplicate; column 2 2M NEM (final concentration 38.2mM); column 3&4 DMSO. The assay plate is incubated at RT for 30min. Subsequently, 1.5uL of 100nM (25nM final) Ub-CHOP2 and 1.5uL of 100nM (25nM final) Reporter Substrate (both stored on ice and protected from light) were dispensed into the plate using the Kalypsys dispenser. Plates were read after 60min RT incubation on a ViewLux (Perkin Elmer) plate reader using the following wavelengths Ex 485nm /Em 531nm. Data were normalized to the to AC100 inhibition (NEM). Concentration-response curves were fitted to the normalized data and the concentration-response curves were then classified based on curve quality (r2), response magnitude and degree of measured activity. The time zero reading was used to flag fluorescence artifacts. Keywords: ubiquitination, deubiquitination, proteases, profluorescent, MLSMR, MLPCN, NIH Roadmap, qHTS, NCGC
Potency is the fitted concentration of half-maximal effect.

Compound	activity change, negative = inhibition	Potency
Cc1coc2c(O)cc3c(c12)OC1(N2CCCCC2)C(=O)NCCCC31 (configuration not stated)	2.56%	–
Cc1cc(N2CCN(c3ccc(F)cc3)CC2)n2ncnc2n1	9.32%	–
Cc1ccc(NC(=O)CC2C(=O)N(Cc3ccccc3)C(=S)N2NC(=O)c2cccc(F)c2)c(C)c1 (configuration not stated)	2.98%	–
CC(C)CN(C(=O)CSc1nncn1C)C1CCS(=O)(=O)C1 (configuration not stated)	-1.91%	–
Cc1cccc(C)c1NC(=O)C1(C)c2cccc[n+]2CC(=O)N1Cc1cccs1 (configuration not stated)	1.33%	–
Cc1ccc(-n2c(SCC(=O)N3CCC(C(=O)O)CC3)nc3ccccc3c2=O)cc1C	-1.95%	–
O=C(c1cccs1)n1nc(NCc2ccccc2)nc1NCc1ccccc1	-0.569%	–
CC(C)C(C)(C#N)NC(=O)CSc1nncn1-c1ccccc1 (configuration not stated)	1.82%	–
COc1ccc(CCOC(=O)CNC(=O)c2ccc(Cl)cc2Cl)cc1	-0.806%	–
O=C1OC2(CCCCC2)CC2=C1C1O[C@](c3ccsc3)(Cc3ccccc31)O2	-1.62% [at 7.66 µM]	–
CCCCNC(=O)C(C)N(CCN(C)C)C(=O)CCCCCN1C(=O)NC(c2ccc(Cl)cc2)C(C(=O)OCc2ccccc2)=C1C (configuration not stated)	-1.09%	–
CCCC(C)C(=O)NCc1ccncc1 (configuration not stated)	-0.731%	–
Cc1cc2c(c(=O)n1Cc1ccccc1)C1O[C@](CCCCN3C(=O)c4ccccc4C3=O)(Cc3ccccc31)O2	-1.2% [at 7.66 µM]	–
C=CCn1cc(Cl)cc(C(=O)Nc2ccccc2)c1=O	3.83%	–
O=c1c2ccccc2[nH]c(=S)n1CCN1CCC(=C(c2ccc(F)cc2)c2ccc(F)cc2)CC1	-1.11%	–
COc1ccc(/C=C/C(=O)c2ccc(NS(=O)(=O)c3ccc(C)cc3)cc2)cc1O	-1.24%	–
CCOC(=O)C(CC)/C(C)=N\NC(=O)c1cccc(C)c1 (configuration not stated)	-1.07%	–
CCCCCCCCn1c2c(c(=N)c3c1CCC3)CCCC2	11.8%	–
CC(C)(C)NC(=O)CSC(=Nc1ccccc1F)NC#N	0.691%	–
CCOC(=O)c1sc(NC(=O)CSc2nc3c(c(=O)n2-c2ccccc2)SCC3)c(C(=O)OCC)c1C	-0.841%	–
COc1ccccc1-n1c(C)nc2cc(C(=O)NCc3ccc4c(c3)OCO4)ccc21	-4.97%	–
CCOC(=O)c1c(NC(=O)CCCN2CCOCC2)sc2c1CC(C)(C)OC2	-0.479%	–
O=C(Oc1ccc([N+](=O)[O-])cc1)c1ccc(Cl)c(S(=O)(=O)N2CCCCC2)c1	1.28%	–
O=C(COC(=O)c1ccc(F)cc1F)Nc1ncccn1	0.688%	–
COc1cccc(/C=C(/CC(=O)Nc2ccc(N3CCOCC3)cc2)c2nc3ccccc3s2)c1	0.762%	–

Compound	activity change, negative = inhibition	Potency
COc1cccc(CNC(=O)COc2cc(O)c3c(c2)OC(C)(C)CC3=O)c1	-0.256%	–
COc1ccc2c3c(c(=O)oc2c1)C1O[C@](CCCCN2C(=O)c4ccccc4C2=O)(Cc2c1ccc1ccccc21)O3	0.0315% [at 7.66 µM]	–
CCNC(=S)N(CCN(CC)CC)Cc1cc2cc3c(cc2[nH]c1=O)OCO3	0.667%	–
C=CC[n+]1c(-c2ccc(C)cc2)csc1NNC(=O)Nc1ccccc1	1.07%	–
C#CCOCCOCCOCCNc1nc(N2CCN(C(=O)C([C@@H](C)O)n3cc([C@@H](N)CCCCN)nn3)CC2)nc(N2CCN(C(=O)[C@H](CCCCN)n3cc(CN)nn3)CC2)n1 (some centres not stated)	3.74%	–
CC(C)N1C(=O)N(c2ccccc2)C(C)(O)CC1(C)C (configuration not stated)	-5.46%	–
COC(=O)c1ccccc1Oc1c(F)c(F)nc(N2CCOCC2)c1F	1.09%	–
O=[N+]([O-])C(=c1ccc2c(c1)N1C3=C(CCCC3)CC3CCCCC31N=2)[N+](=O)[O-] (configuration not stated)	0.873%	–
O=C(CC1SC(=Nc2ccccc2)N(Cc2ccccn2)C1=O)Nc1cccc(Cl)c1 (configuration not stated)	-5.62%	–
C=CCN(c1ccc(C(N)=O)cc1)S(C)(=O)=O	2.25%	–
COc1ccc(C(=O)C2CCCN(C(=O)c3cc(C)on3)C2)cc1F (configuration not stated)	-1.09%	–
CCOc1nc(OCC)nc(-n2cc(-c3ccccc3)nn2)n1	-0.746%	–
Cc1ccc(C(=O)Nc2nnc(C3=COCCO3)o2)cc1C	2.21%	–
c1ccc2c(c1)C(=NC1CCCCC1)NC2=NC1CCCCC1	3.21%	–
CC(C)(C)n1ncc2c(=O)n(Cc3ccc(Cl)cc3)cnc21	-1.06%	–
COC(=O)c1ccc(COc2ccc(/C=C/C(=O)c3ccc(OC)c(CSCC(=O)O)c3)cc2OC)cc1	–	10 µM (active)
O=C(NC(=S)Nc1cccc(-c2ccc(CO)o2)c1)c1cccs1	-0.762%	–
CC1O[C@H](OC2C(COC3OC(CO)C(O)[C@H](O)C3O)OC(OC3CC[C@]4(C)C(CC[C@@]5(C)[C@@H]4C=C[C@]46OC[C@@]7(CCC(C)(C)C[C@H]74)C(O)C[C@@]56C)C3(C)C)C(O)C2O)C(O)C(O)C1O (some centres not stated)	10.1%	–
CC(c1ccco1)N(C(=O)Nc1ccccc1)C1CCCCC1 (configuration not stated)	8.49%	–
CC(C)(C)C(=O)NC1CC2CCCC(C1)N2C(=O)Nc1ccccc1F (configuration not stated)	-1.32%	–
CCOC(=O)C1(CCOc2ccccc2)CCN(Cc2ccc(C#CCCO)cc2)CC1	-5.93%	–
COc1ccc(-c2nc3cc(C)ccn3c2NC2CCCCC2)cc1SC1CCCCC1	-1.09%	–
[O-][n+]1c2c(nn1-c1ccc(Cl)c(Cl)c1)-c1nonc1CC2	-1.77%	–
O=C1C=CC(=O)N1c1ccc(N2CCCCC2)cc1	1.37%	–
Cc1ccc(S(=O)(=O)CC(=O)Nc2sc(C)c(C)c2C(N)=O)cc1	-0.595%	–

Compound	activity change, negative = inhibition	Potency
CC1CCN(C(=O)c2ccc(S(=O)(=O)Cc3cc(F)ccc3F)c([N+](=O)[O-])c2)CC1	3.21%	–
Cc1ccc(C2=NN(C(=O)CSc3nc(N)cc(N)n3)C(c3ccco3)C2)cc1 (configuration not stated)	-0.905%	–
Cc1c(C=O)c2ccccn2c1C(=O)c1ccncc1	-1.58%	–
CN(C)/C=C(/C(=O)c1ccc(Cl)cc1)S(=O)(=O)c1ccccc1	-12.8%	–
COc1ccc(Br)cc1CN(C)CC(=O)Nc1cc(Cl)cc(Cl)c1	0.499%	–
COc1ccc(-c2[nH]ncc2CN(Cc2nccn2C)C(C)C)cc1F	-2.1%	–
COc1ccc(OC)c(-c2c(=O)n(OCc3ccccc3Br)c3ccccc3[n+]2[O-])c1	-0.713%	–
CCN(CC(=O)Nc1ccc(NC(C)=O)cc1)C(=O)C1CC(=O)N(Cc2ccc(C)cc2)C1 (configuration not stated)	1.17%	–
CCOCCOCCC(C(=O)O)P(=O)(c1ccccc1)c1ccccc1 (configuration not stated)	3.9%	–
O=C(O)c1cc2c(cc1NC(=O)c1c(F)cccc1Cl)OCCCO2	inactive	–
COc1ccc(C(=O)N2CCc3cc(OC)c(OC)cc3C2c2cccc([N+](=O)[O-])c2)cc1 (configuration not stated)	-0.741%	–
Cn1c(CC(=O)NNC(=O)c2ccccc2F)nc2ccccc21	2.01%	–
CCC(=O)Nc1c(S(=O)(=O)c2ccccc2)c2nc3ccccc3nc2n1Cc1ccccc1	1.47%	–
Cc1ccc(C2NC(C(=O)O)CS2)cc1 (configuration not stated)	-0.252%	–
CCCOc1ccc(C(=O)C(CCC(CNCC)C(=O)c2ccc(OCCC)cc2)CNCC)cc1 (configuration not stated)	3.9%	–
O=C(CSc1ncnc2c1oc1ccccc12)NC1CCCC1	0.138%	–
CSc1nc(-c2ccco2)nn1C(=O)c1ccccc1Cl	-0.762%	–
COC(c1ccccc1)(c1ccccc1)C(Oc1nc(C)cc(C)n1)C(=O)O (configuration not stated)	-0.435%	–
CCCCN(CCCC)CCCNC(=O)CN1C(=O)COc2ccc(S(=O)(=O)N3CCC(C)CC3)cc21	1.56%	–
Cc1cccc(N2CCN(Cc3nc(C4CC4)no3)CC2)n1	-0.896%	–
Cc1cc(C(F)(F)F)c(C#N)c(SCC(=O)NC2CC2)n1	1.32%	–
COC(=O)c1cccc([N+](=O)[O-])c1CS(=O)(=O)c1ccc(C)cc1	3.14%	–
Cc1ccc(NC(=O)C2CCC(C(C)(C)C)CC2)cc1S(=O)(=O)N1CCOCC1 (configuration not stated)	-1.78%	–
CCOC(=O)N1CCN(S(=O)(=O)c2ccc3c(c2)C(C)C(=O)N3)CC1 (configuration not stated)	-0.965%	–
CCN(CC)CCN1C(=O)C(=O)/C(=C(/O)c2cnn(-c3ccccc3)c2C)C1c1cccs1 (configuration not stated)	-0.143%	–

Compound	activity change, negative = inhibition	Potency
Cc1ccc(NC(=O)CCC(=O)c2ccc(Br)cc2)cc1	2.53%	–
O=C(CCl)Nc1ccc(Sc2ccc(NC(=O)CCl)cc2)cc1	0%	–
CCC(C)n1c(-c2cc(OC)c(OC)c(OC)c2)nc2nc3ccccc3nc21 (configuration not stated)	3.89%	–
CO[C@H]1[C@@H]2C=CO[C@@H](O[C@H]3O[C@@H](CO)[C@H](O)[C@@H](O)[C@@H]3O)[C@@H]2[C@@]2(CO)O[C@@H]12	2.02%	–
COc1ccc(C(=O)/C=C/c2ccc(-c3ccccc3)cc2)cc1CSCC(=O)O	0.227%	–
C/C(=N\NC(=O)NC1CCCCC1)c1ccc(OC(F)F)cc1OC(F)F	-1.05%	–
CCC(C)c1ccc(NC(=S)NCc2ccccn2)cc1 (configuration not stated)	0.409%	–
Cc1ccc(NC(=O)Cn2cnc3c(OCc4ccccc4)ncnc32)cc1C	0.93%	–
CC(=O)N[C@@H](C)C(=O)N1CCC(n2nccc2NC(=O)CCCc2ccccc2)CC1	0.0805%	–
COc1ccc2nc(NC3=NCN(CC4CCCO4)CN3)nc(C)c2c1 (configuration not stated)	2.18%	–
CC(C)NC(=O)C(=O)NCCCOC(C)C	0.0005%	–
Cn1c(SCC(=O)Nc2nccs2)nnc1-c1cccnc1	4.4%	–
CC(C)(C)[Si](OCC[C@@H]1C[C@@]1(C)[C@@H](NP(=O)(c1ccccc1)c1ccccc1)c1ccccc1)(c1ccccc1)c1ccccc1	3.45%	–
O=C(CN1CCOCC1)N1CCCc2c1c(=O)oc1ccc(OCc3ccccc3)cc21	0.0242%	–
CSc1ccc(NC(=O)N2CC(C)OC(C)C2)cc1 (configuration not stated)	1.48%	–
Cn1nnnc1NCc1ccc(Cl)c(Cl)c1	3.73%	–
CN(C)CCCNc1c2c(c(C#N)c3nc4ccccc4n13)CCC2	0.168%	–
Cc1cc(C)c(NC(=O)CSc2nc3ccncc3[nH]2)c(C)c1	-1.03%	–
CC(=O)C1=C(C)NC(=O)NC1c1cc(Br)ccc1OCC#N (configuration not stated)	2.25%	–
Cc1ccc(N(Cc2cc(=O)[nH]c3ccccc23)C(=O)CCl)cc1	-0.609%	–
Cc1ccc(C(=O)N/C(=C/c2ccco2)C(=O)NCCc2c[nH]c3ccccc23)cc1C	4.15%	–
Cc1ccc(C2(C(F)(F)F)N=C3Sc4cc(C)cc(C)c4N3C(=O)N2)cc1 (configuration not stated)	0.557%	–

— PubChem BioAssay AID463254 (National Center for Advancing Translational Sciences (NCATS), 2010)
